Assay in all cases: NCI-60 one-dose screen, 48 h (100 = growth as untreated, 0 = no growth, -100 = all killed)
What all share (conditions): 10 µM unless noted

In assay [1] the test system is MOLT-4 leukemia.
For assay [2], the system named is SR leukemia.
Assay [3] deals with RPMI-8226 leukemia.
Assay [4] relates to OVCAR-8 ovarian.
Assay [5] concerns OVCAR-5 ovarian.
Assay [6] deals with OVCAR-4 ovarian.
The subject of assay [7] is SK-OV-3 ovarian.
The test system of assay [8] is IGROV1 ovarian.
The subject of assay [9] is OVCAR-3 ovarian.
The test system of assay [10] is HS 578T breast.
Assay [11] relates to NCI/ADR-RES ovarian.
Assay [12] relates to T-47D breast.
The test system of assay [13] is BT-549 breast.
The subject of assay [14] is MDA-MB-435 melanoma.
Assay [15] concerns SW-620 colon.
Assay [16] concerns MCF7 breast.
Assay [17] relates to HCT-116 colon.
Assay [18] concerns HCC-2998 colon.
The subject of assay [19] is KM12 colon.

The values that follow come from PubChem BioAssay (NCI).

SMILES strings stand for the structures. The panel holds about 83,000 compounds, 20% with a hit somewhere; the sample as a whole holds those more often.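 How to read the values: 0–100, growth inhibition (40 = 60% inhibited); 0, no net growth; -100 to 0, cell death (-40 = 40% of starting cells died; -100 = all dead).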 A number with no mark means an inactive call. Calls of active or inactive are those of the source. The calls were made as follows: active = growth percent below 10; inactive = the rest.

With `C=C1C(=O)O[C@H]2[C@H]1CC/C(COC(=O)C(=O)c1cn(Cc3ccccc3)c3ccccc13)=C\CC[C@@]1(C)O[C@@H]21`, the growth is -17.3% (active) in [1]; 4.96% (active) in assay [2]; -36.2% (active) in [3]; -2.2% (active) in assay [4]; -32.6% (active) in assay [5]; 7.79% (active) in [6]. Besides, the growth in assay [7] is 86.9%; in assay [8] it was -85.5% (active); in assay [9], -82.7% (active); in assay [10], 5.95% (active); in [11], -1.18% (active); in assay [12], -7.91% (active). For the same compound, the growth in assay [13] was -77.4% (active); in [14], -76.6% (active); in assay [15] it was -84.8% (active); in assay [16] it was -68.7% (active); in assay [17], -81.5% (active); in [18], -85.4% (active). The growth in assay [19] is -89.7% (active).
Take `Nc1c(F)cc(-c2nc3cc(F)ccc3[se]2)cc1Br`: the growth in assay [1] is 91.2%; in assay [2] it was 15.7%; in assay [3], 35.1%; in assay [4], 93.1%; in assay [5] it was 8.24% (active); in assay [6], 30.1%. For the same compound, the growth is 39.7% in assay [7]; 5.47% (active) in assay [8]; 40.8% in [9]; 96.6% in [10]; 89.8% in assay [11]; -9.56% (active) in assay [12]. The growth in assay [13] is 43%; in assay [14] it was 94.2%; in assay [15] it was 84.4%; in assay [16], 2.12% (active); in [17] it was 15.5%; in assay [18], -35.1% (active). The growth in [19] was 38.8%.
On to `C=COC(=O)CCN1CC1`, for which the growth in assay [1] was 98.2%; in assay [2] it was 100%; in [3], 104%; in assay [4] it was 104%; in assay [5], 110%; in [6], 107%. In addition, the growth in [7] was 101%; in [8], 108%; in assay [9], 112%; in [10], 104%; in [11], 111%; in assay [12], 106%. The growth in assay [13] was 110%; in assay [14] it was 105%; in assay [15] it was 106%; in assay [16] it was 101%; in [17] it was 103%; in [18], 110%. Besides, in [19], the growth is 107%.
With `COc1cc(/C=N/C2=C(C#N)C(c3ccco3)c3c(c4cc(C)ccc4oc3=O)O2)cc(OC)c1OC` (stereo not drawn), the growth in [1] was 106%; in assay [2], 74.8%; in assay [3], 101%; in assay [4], 101%; in [5], 105%; in assay [6], 97.6%. Moreover, the growth in assay [7] was 92.6%; in [8], 83.1%; in assay [9] it was 91.4%; in [10] it was 64.3%; in [11] it was 96.3%; in assay [12], 88.2%. The growth in assay [13] was 91.1%; in assay [14], 26.1%; in assay [15], 81.7%; in assay [16], 70.1%; in assay [17], 84.9%; in assay [18] it was 109%. In addition, the growth in [19] was 81.4%.
Take `COc1ccc(/C=C\c2cc(OC)c(OC)c(OC)c2)c(NS(=O)(=O)c2ccc(F)cc2)c1O`: the growth in assay [1] is 19.6%; in assay [2] it was 19%; in assay [3], 23.3%; in assay [4], 22.5%; in assay [5], 40.4%; in [6] it was 29.3%. Besides, the growth in assay [7] is 12.4%; in [8] it was 28.3%; in assay [9], -37.8% (active); in assay [10], 25.3%; in assay [11], 2.13% (active); in [12], 103%. The growth in [13] is 24%; in [14] it was -34.9% (active); in [15] it was 21.1%; in assay [16], 9.22% (active); in assay [17] it was 7.7% (active); in assay [18], 14.9%. Moreover, the growth in assay [19] is 1.13% (active).
As to `CO[C@H]1CC[C@@]2(C)C(=CC[C@@H]3[C@@H]2CC[C@]2(C)C(=O)C(=O)C[C@@H]32)C1`, the growth in assay [1] is 115%; in [2], 107%; in assay [3] it was 88.9%; in assay [4], 93.3%; in assay [5], 103%; in assay [6], 113%. Moreover, the growth is 103% in [7]; 120% in assay [8]; 105% in assay [9]; 92.6% in assay [10]; 104% in assay [11]; 97.1% in assay [12]. Further, the growth in assay [13] was 106%; in assay [14] it was 112%; in [15], 100%; in [16], 102%; in assay [17], 97%; in assay [18], 109%. For the same compound, the growth in [19] is 111%.
As to `O=C1C2C(C(=O)[N]1[Hg][c]1ccccc1)C1(Cl)C(Cl)=C(Cl)C2(Cl)C1(Cl)Cl` (stereo not drawn), the growth is -2.76% (active) in assay [1]; -23.6% (active) in [2]; -40.8% (active) in [3]; -47.4% (active) in assay [4]; 73% in assay [5]; 5.55% (active) in assay [6]. Also, the growth is 62.1% in assay [7]; -39.3% (active) in assay [8]; -85.5% (active) in [9]; -14.1% (active) in [10]; 40.6% in assay [11]; -36.9% (active) in assay [12]. In addition, the growth in assay [13] was -89% (active); in assay [14], -78% (active); in assay [15], -78.4% (active); in assay [16] it was -55.3% (active); in assay [17] it was -77.7% (active); in [18] it was 11.7%. Besides, in assay [19], the growth is 74.6%.
